Data published in ChEMBL document CHEMBL3988442, “University of Dundee, Small-Polar-MMV Screening Library” (2021).
Hit rate of the full screen: of about 48,000 compounds, about 13,000 (27%) showed an effect of 50% or more. The list shows a part of the results.

test system: Wolbachia pipientis; test: Anti-Wolbachia Cell-Based Screen; assay type: functional; set-up: scale not given: in the data most compounds retested in dose-response had high values; conditions: 5 µM

Structure (SMILES)	Percent Effect [%]
Cc1ccc2c(c1)SCC(=O)N2CC(=O)N1CCCC1c1nccs1 (stereo not given)	15.48
Cc1nc(N2C[C@@H](CN3CCCN(C)CC3)[C@@H](CO)C2)c2sccc2n1	6.466
Cc1nn(C)c(C)c1CCC(=O)Nc1cn(C)c(=O)n(C)c1=O	-11.84
COc1ncnc(N(C)C)c1NC(=O)c1cscc1C	-1.164
O=C(c1ccsc1)N1C[C@H]2CN(Cc3cccc(F)c3)C(=O)[C@H]2C1	-13.46
Cc1ccc(F)cc1-n1c(CCCN2CCOCC2)n[nH]c1=O	109.2
O=c1nc(SCc2cccnc2)c2c(n1CCO)CCCC2	8.765
CC(C)c1cc(C(=O)NC2CCN(CC(N)=O)CC2)nn1C(C)(C)C	128
CCN(C(=O)Cc1ccc(NCc2ncc[nH]2)cc1)c1ccccc1	-2.92
CN1CC[C@]2(CN(CC3CC3)C[C@H]2c2ccccc2)C1=O	103.2
O=C(NCC1CCOC1)c1csc(-c2ccc(F)cc2)n1 (stereo not given)	81.86
COc1cc(N2CCC(c3nccn3Cc3cccnc3)CC2)ncn1	2.829
CN(C)CCOCc1nnc2n1CCN(CC1CC1)CC2.O=C(O)C(F)(F)F.O=C(O)C(F)(F)F	103.3
COc1cc(NCC(c2ccccn2)N2CCOCC2)ncn1 (stereo not given)	-14.18
Clc1cc(CN2CCCC2Cn2cncn2)c2ncccc2c1 (stereo not given)	9.576
CO[C@H]1CC[C@H]2[C@H]1OCCN2C(=O)c1nn(C)c2ccccc12	119
N#Cc1cccc(CN(CC(=O)N2CCCC2)CC2CCCO2)c1 (stereo not given)	11.29
Cc1cccc(NCCNc2ccc(C#N)cn2)n1	14.53
O=C(NCC(Cc1cccc(F)c1)n1cccc1)C1CC1 (stereo not given)	6.756
CCC(=O)N1Cc2nnc(C3CCOCC3)n2C(Cc2c[nH]cn2)C1 (stereo not given)	-1.737
OCc1ccc(CN2CCC(n3cc(-c4ccc(F)cc4)nn3)CC2)o1	-0.1205
Cc1ccc(CN2CCC[C@]3(C(=O)O)CN(CC4CC4)C[C@@H]3C2)s1.O=C(O)C(F)(F)F.O=C(O)C(F)(F)F	98.43
O=C(NC[C@H]1OC[C@@H](NC2CCCC2)[C@@H]1O)C1CCCC1	10.82
Cc1nc2cc(=O)[nH]n2c(C)c1CC(=O)Nc1ccc2ccccc2n1	-9.33
CCN(CC)Cc1ccc(C(=O)N2CCCCC2Cn2cccn2)o1 (stereo not given)	-4.824
O=C(C1CCOCC1)N1CC[C@@H]2[C@H]1CCC(=O)N2c1ccccc1	-23.21
Cc1ccsc1C(=O)N1CC(C(=O)NCC2CC2)C2(CCOCC2)C1 (stereo not given)	12.17

Structure (SMILES)	Percent Effect [%]
Cc1cnn(C2CCCN(C(=O)c3ccc(NC4CC4)nc3)C2)c1 (stereo not given)	77.38
CCN1CCN(S(=O)(=O)N2CCC(OC)CC2)[C@H]2CS(=O)(=O)C[C@H]21	-12.77
O=C1NCc2ccccc2CC12CCN(Cc1ccccc1Cl)CC2	119.1
O=C(O)C(F)(F)F.O=C(O)C(F)(F)F.O=C1N(Cc2cccnc2)CCC12CCCN(c1ncccn1)C2 (stereo not given)	94.5
CC1CN(CC(=O)NCCc2ccncc2)Cc2ccccc2O1 (stereo not given)	-8.36
COCCN1CCC(NC(=O)C(C)C)CC1	-12.29
Cc1nc(C)n(C2CCCN(C(=O)c3cn4cccnc4n3)C2)n1 (stereo not given)	114.3
CNc1nc(C(=O)NCc2cccnc2N(C)C2CCCCC2)cs1	1.168
Cc1ccsc1C(=O)N1CCN(Cc2cscn2)CC1	118.4
O=C(NCCn1nc(-n2cncn2)ccc1=O)c1ccc(F)cc1F	119.8
CC(NC(=O)Nc1cccnc1N1CCCC1)c1nncn1C (stereo not given)	-5.724
CN(C)CCN1CCCC12CCN(C(=O)c1ccoc1)CC2.O=C(O)C(F)(F)F.O=C(O)C(F)(F)F	109.3
Cc1occc1C(=O)N1C[C@@H]2[C@@H](C1)OCC(=O)N2Cc1cccnc1.O=C(O)C(F)(F)F	-5.789
COc1cccc2c1OCC(CNC(=O)CN(C)C1CCCC1)C2 (stereo not given)	-4.207
N#CC1(C(=O)N2C[C@H]3CC[C@@H]2CN(Cc2ccncc2)C3)CCOCC1	-3.393
COc1ccc(S(=O)(=O)N2CCC(S(C)(=O)=O)CC2)cc1C	-19.61
CC(C)=CCN1Cc2nnc(C3CCOCC3)n2C(Cc2c[nH]cn2)C1 (stereo not given)	-4.476
O=C(CCc1cscn1)NS(=O)(=O)c1ccc2ccccc2c1	3.955
Cc1cnc(N2CC3(CCN(C(=O)c4cccnc4)C3)C2)nc1.O=C(O)C(F)(F)F	-3.598
COc1ccc(S(=O)(=O)NCCCc2nnc3nc(C)cc(C)n23)cc1	128.4
COCCN1CCCC1c1nccnc1Nc1nc(C)cs1 (stereo not given)	-1.129
Cc1[nH]c(=O)sc1S(=O)(=O)N1CCCC1C(=O)NCc1ccsc1 (stereo not given)	1.823
CSc1cccc(CN(C)C(=O)Nc2nc(C)n(C)n2)c1	2.052
Fc1cnc(N2CCCn3c(nnc3Cn3cccc3)C2)nc1.O=C(O)C(F)(F)F	0.8563
CCc1cnc(N2CCN(CC(=O)Nc3c(C)n[nH]c3C)CC2)s1	-15.52
O=C(CN1CC(c2nc(C3CC3)no2)C1)NCC1CCCO1.O=C(O)C(=O)O (stereo not given)	11.2
Cc1ccc(C)c2c(O)cc(CNCC(=O)N3CCCC3)nc12	-11.62

Structure (SMILES)	Percent Effect [%]
CCOc1ncccc1Cn1cc(-c2cncnc2)nn1	-4.97
N#Cc1ccc(CSCCN2CCOCC2)cc1	-1.754
O=C(Cc1ccccc1)N1Cc2nccn2CC(CN2CCCC2)C1.O=C(O)C(F)(F)F (stereo not given)	14.72
Cc1cnn(C(C)C2CC2)c1NC(=O)c1cnccn1 (stereo not given)	2.38
Cc1nccc(NCc2cncc3c2CCN(S(C)(=O)=O)C3)n1.Cl	65.34
CNC(=O)C(C)(C)CNC(=O)Nc1ccncc1C	-8.722
CCc1[nH]c2c(CNC(=O)C3CCCN(C)C3)cc(C)cc2c1C (stereo not given)	-27.93
Clc1cccc(N2CCC(NCc3ncc[nH]3)C2)c1 (stereo not given)	-6.784
CCCC(C)CN1CCC(n2cc(C3CCCC3)nn2)CC1 (stereo not given)	0.2453
CC(C)CN1CCCn2nc(CNC(=O)OCc3ccccc3)cc2C1	17.53
CN1CCC(NC(=O)Nc2ccc(F)c(-n3cccc3)c2)C1=O (stereo not given)	0.2161
Cn1c(=O)n(C)c2nc(Cl)c(CC(=O)c3ccc(F)cc3)n2c1=O	131.2
Cc1nccnc1N1CC[C@@H](NC(=O)c2cnccn2)[C@H](O)C1	-17.03
CSCCC(=O)N(C/C=C/c1ccccc1)CCO	-21.61
CCOCCNC(=O)C(CCSC)NC(=O)c1ccc2ccccc2n1 (stereo not given)	5.309
CC(=O)N[C@H]1CCN(C(=O)c2cc(Cn3cnc4ccccc43)[nH]n2)C1	-30.35
O=C(NCCNc1ncccn1)C1CCN(c2ncccn2)CC1	-3.346
CN(C1CCCCC1)S(=O)(=O)NC1CCN(c2ncccn2)CC1	-8.607
Cn1cc(CN2CC[C@H]3OCC[C@@H](C(=O)N4CCCCO4)[C@@H]3C2)cn1	16.39
N#Cc1cccc(N2CCOCC3(CCCN(C(=O)NC4CC4)C3)C2)c1 (stereo not given)	10.86
CCN(CC)CC(=O)N1CCN(CCc2ccncc2)CC1	-8.418
O=C(c1ccc2occc2c1)N1CCC(C(=O)O)(n2cccn2)CC1	17.51
Cc1cc(C)n(C2CN(CC(=O)N3CCOCC3)C2)n1	-1.985
CN(C)C(=O)N1C[C@@H]2CC[C@H](C1)N(Cc1nnc(C3CC3)o1)C2	98.65
CC(NC(N)=O)C(=O)NCc1ccc(Br)c(F)c1 (stereo not given)	-7.533
COc1ccnc(CNc2cc(C3CC3)ncn2)c1	-5.331
COc1ccc(OCCNCCn2cccn2)cc1	-1.614

Structure (SMILES)	Percent Effect [%]
Cc1noc(C2CCC3(CCN(C(=O)c4cc(C5CC5)on4)CC3)O2)n1 (stereo not given)	104.1
Cc1cc(C(=O)N2C[C@@H]3COC[C@]3(c3nnc(C(C)C)o3)C2)on1	3.18
Nc1cc(-c2cccs2)nn(CC(=O)N2CCc3ccccc32)c1=O	164.1
CC(Cn1cccn1)NC(=O)N(C)Cc1ccc(Cl)s1 (stereo not given)	-9.644
Cc1ccc(C2CCCCCN2CCCS(C)(=O)=O)o1 (stereo not given)	-22.51
CC(Nc1ccc(CN2CCCC2=O)cc1)C(=O)N(C)CCC#N (stereo not given)	4.456
Cc1nc(-c2ccsc2)ccc1C(=O)NCCC(=O)N1CCCC1	0.2112
COc1ccc(C2(C(=O)N3C[C@@H](C(=O)O)[C@H](C(C)C)C3)CC2)cc1	6.312
Cc1noc(C)c1CN1CCCC2(CCN(C(=O)N3CCOCC3)C2)C1 (stereo not given)	105.6
N#CCCCn1nnnc1Cc1ccc(Br)cc1	-5.124
COc1ccc([C@@H]2CN(C(=O)CCCc3cn[nH]c3)C[C@H]2N(C)C)cc1	-10.76
COc1ccccc1CCN(C)C(=O)NC(C)c1nncn1C (stereo not given)	3.532
Cn1cncc1C(=O)N1CCOC2(COCCN(CC3CC3)C2)C1.O=C(O)C(F)(F)F (stereo not given)	104.1
CN(C)S(=O)(=O)N1CCCC(c2cccc(Cc3ccc(Cl)cc3)n2)C1 (stereo not given)	74.08
Cc1nc(-c2ccc(CNS(=O)(=O)N(C)C)cc2)ccc1C(N)=O	115
CC(CCNC(=O)N1CCC1)N(C)C(=O)OC(C)(C)C (stereo not given)	-2.382
Cn1cccc1-c1cc(C(=O)N2CCCC2c2cccnc2)[nH]n1 (stereo not given)	-7.739
COc1ccc(CN2C[C@@H]3COC[C@@H](N4CCN(C)CC4)[C@@H]3C2)cc1.O=C(O)C(F)(F)F.O=C(O)C(F)(F)F.O=C(O)C(F)(F)F	13.92
Cc1nc(C(=O)N2CCOC(Cc3ccccc3)C2)co1 (stereo not given)	119.2
Cc1nc(CCCNC(=O)C2CC(=O)N(C(C)(C)C)C2)sc1C (stereo not given)	-4.767
CCS(=O)(=O)N1CCC2(CCN(Cc3ccc(C)o3)C2)C1 (stereo not given)	-25.86
O=C(C1CCCO1)N1CCCn2c(nnc2Cn2ccnc2)C1.O=C(O)C(F)(F)F (stereo not given)	-15.24
CC(NCc1nnc2n1CCCC2)C(=O)N1CCc2sccc2C1 (stereo not given)	124.2
COC(=O)CNC(=O)CCCn1cnc2ccccc2c1=O	126.5
